{"source": "paper PMC7862700", "about": "“An all-to-all approach to the identification of sequence-specific readers for epigenetic DNA modifications on cytosine”", "test_in_all_cases": "DAPPL (digital affinity profiling via proximity ligation, sequencing); 10 mM Tris-HCl pH 7.5, 50 mM NaCl, 1 mM DTT, 4% glycerol, room temperature, 30 min; GST-TFs on glutathione beads, 16-mer random dsDNA library, 0.1% formaldehyde crosslink after washing; high values mean tight binding", "key": {"FLI1": {"molecular_target": "T1, FLI1 (Homo sapiens, UniProt Q01543 1-452)", "T1 sequence": "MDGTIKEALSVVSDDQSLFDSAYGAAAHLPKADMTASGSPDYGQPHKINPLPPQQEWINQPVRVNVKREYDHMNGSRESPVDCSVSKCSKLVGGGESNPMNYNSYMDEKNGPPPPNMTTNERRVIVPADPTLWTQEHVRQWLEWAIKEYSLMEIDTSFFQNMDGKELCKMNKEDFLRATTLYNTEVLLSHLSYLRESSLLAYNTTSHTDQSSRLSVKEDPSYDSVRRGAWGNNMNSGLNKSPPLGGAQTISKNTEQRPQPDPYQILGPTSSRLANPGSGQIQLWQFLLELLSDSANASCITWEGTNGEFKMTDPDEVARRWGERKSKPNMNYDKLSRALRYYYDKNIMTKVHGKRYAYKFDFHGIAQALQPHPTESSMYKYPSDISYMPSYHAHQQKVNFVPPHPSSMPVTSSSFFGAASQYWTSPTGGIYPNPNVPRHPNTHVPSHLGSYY", "conditions": "protein: recombinant; tags: N-terminal GST; dsDNA, one strand shown", "how_it_was_run": "(§1)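 Beads coated with glutathione captured GST-fused human transcription factors that had been expressed in yeast, and the factors were then given DNA barcodes and pooled with a tag-only sample. The pools were incubated with 200 nmole of a random double-stranded 16-mer DNA library in Tris/NaCl/DTT/glycerol buffer for 30 min at room temperature, washed, crosslinked with 0.1% formaldehyde and proximity-ligated with BsaI/T4 ligase at 37 °C for 1 h. PCR amplification and Illumina NextSeq500 sequencing came last. Binding signal is each hexamer's read frequency for a factor divided by its frequency for the tag-only sample.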"}, "ELK1": {"molecular_target": "T2, ELK1 (Homo sapiens, UniProt P19419 1-428)", "T2 sequence": "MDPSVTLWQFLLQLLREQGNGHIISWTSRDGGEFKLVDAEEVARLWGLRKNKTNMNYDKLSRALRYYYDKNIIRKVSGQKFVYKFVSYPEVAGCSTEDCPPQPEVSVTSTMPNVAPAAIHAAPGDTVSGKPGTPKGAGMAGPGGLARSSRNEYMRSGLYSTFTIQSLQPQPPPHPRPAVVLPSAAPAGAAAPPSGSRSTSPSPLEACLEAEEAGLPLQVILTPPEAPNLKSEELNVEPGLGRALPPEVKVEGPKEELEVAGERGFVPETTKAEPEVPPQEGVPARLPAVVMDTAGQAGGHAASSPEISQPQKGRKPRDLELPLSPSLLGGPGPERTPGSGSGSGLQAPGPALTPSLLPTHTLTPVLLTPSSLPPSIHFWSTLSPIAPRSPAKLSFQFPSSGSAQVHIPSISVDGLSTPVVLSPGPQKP", "conditions": "protein: recombinant; tags: N-terminal GST; dsDNA, one strand shown", "how_it_was_run": "as §1"}, "GABPA": {"molecular_target": "T3, GABPA (Homo sapiens, UniProt Q06546 1-454)", "T3 sequence": "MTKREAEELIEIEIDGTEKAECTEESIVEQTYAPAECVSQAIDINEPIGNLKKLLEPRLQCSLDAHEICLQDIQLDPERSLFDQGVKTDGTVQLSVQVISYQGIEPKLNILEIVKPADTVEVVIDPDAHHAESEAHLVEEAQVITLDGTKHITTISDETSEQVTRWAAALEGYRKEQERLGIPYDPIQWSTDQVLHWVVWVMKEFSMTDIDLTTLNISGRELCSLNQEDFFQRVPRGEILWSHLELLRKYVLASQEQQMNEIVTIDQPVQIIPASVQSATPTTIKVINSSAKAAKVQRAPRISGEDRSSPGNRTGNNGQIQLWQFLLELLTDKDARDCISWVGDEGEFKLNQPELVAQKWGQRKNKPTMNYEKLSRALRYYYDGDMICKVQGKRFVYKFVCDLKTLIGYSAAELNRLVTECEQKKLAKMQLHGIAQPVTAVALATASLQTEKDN", "conditions": "protein: recombinant; tags: N-terminal GST; dsDNA, one strand shown", "how_it_was_run": "as §1"}, "ERG": {"molecular_target": "T4, ERG (Homo sapiens, UniProt P11308 1-479)", "T4 sequence": "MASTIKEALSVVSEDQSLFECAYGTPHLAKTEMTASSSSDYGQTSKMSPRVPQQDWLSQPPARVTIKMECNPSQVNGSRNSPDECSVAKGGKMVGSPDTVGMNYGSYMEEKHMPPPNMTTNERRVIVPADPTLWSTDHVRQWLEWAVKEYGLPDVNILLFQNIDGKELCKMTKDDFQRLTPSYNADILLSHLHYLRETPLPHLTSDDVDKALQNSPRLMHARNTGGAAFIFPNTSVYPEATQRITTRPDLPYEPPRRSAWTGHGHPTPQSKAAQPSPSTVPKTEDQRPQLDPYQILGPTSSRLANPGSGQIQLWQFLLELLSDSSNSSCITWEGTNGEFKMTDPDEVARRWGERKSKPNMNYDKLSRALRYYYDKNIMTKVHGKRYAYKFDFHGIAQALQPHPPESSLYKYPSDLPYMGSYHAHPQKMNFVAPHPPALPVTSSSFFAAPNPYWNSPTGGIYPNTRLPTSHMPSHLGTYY", "conditions": "protein: recombinant; tags: N-terminal GST; dsDNA, one strand shown", "how_it_was_run": "as §1"}, "EHF": {"molecular_target": "T5, EHF (Homo sapiens, UniProt Q9NZC4 1-300)", "T5 sequence": "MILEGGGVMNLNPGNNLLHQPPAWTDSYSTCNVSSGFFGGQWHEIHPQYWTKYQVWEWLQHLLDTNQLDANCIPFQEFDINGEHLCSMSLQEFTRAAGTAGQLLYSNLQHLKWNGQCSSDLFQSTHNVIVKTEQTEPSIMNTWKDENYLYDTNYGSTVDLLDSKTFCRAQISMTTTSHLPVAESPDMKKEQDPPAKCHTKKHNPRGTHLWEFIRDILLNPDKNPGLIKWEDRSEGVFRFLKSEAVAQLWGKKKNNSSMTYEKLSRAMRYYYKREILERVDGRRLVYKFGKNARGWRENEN", "conditions": "protein: recombinant; tags: N-terminal GST; dsDNA, one strand shown", "how_it_was_run": "as §1"}, "SPI1": {"molecular_target": "SPI1 (Homo sapiens, UniProt P17947 1-270)", "conditions": "protein: recombinant; tags: N-terminal GST; dsDNA, one strand shown", "how_it_was_run": "as §1"}, "SPIB": {"molecular_target": "SPIB (Homo sapiens, UniProt Q01892 1-262)", "sequence (Q01892 whole entry)": "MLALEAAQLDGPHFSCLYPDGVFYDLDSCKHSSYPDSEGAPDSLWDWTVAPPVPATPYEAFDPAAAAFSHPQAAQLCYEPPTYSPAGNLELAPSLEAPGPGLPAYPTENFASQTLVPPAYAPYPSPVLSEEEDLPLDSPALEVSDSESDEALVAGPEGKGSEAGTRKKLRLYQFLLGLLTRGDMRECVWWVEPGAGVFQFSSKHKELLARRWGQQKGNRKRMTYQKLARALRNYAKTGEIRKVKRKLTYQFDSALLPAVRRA", "conditions": "protein: recombinant; tags: N-terminal GST; dsDNA, one strand shown", "how_it_was_run": "as §1"}, "ELK3": {"molecular_target": "T6, ELK3 (Homo sapiens, UniProt P41970 1-407)", "T6 sequence": "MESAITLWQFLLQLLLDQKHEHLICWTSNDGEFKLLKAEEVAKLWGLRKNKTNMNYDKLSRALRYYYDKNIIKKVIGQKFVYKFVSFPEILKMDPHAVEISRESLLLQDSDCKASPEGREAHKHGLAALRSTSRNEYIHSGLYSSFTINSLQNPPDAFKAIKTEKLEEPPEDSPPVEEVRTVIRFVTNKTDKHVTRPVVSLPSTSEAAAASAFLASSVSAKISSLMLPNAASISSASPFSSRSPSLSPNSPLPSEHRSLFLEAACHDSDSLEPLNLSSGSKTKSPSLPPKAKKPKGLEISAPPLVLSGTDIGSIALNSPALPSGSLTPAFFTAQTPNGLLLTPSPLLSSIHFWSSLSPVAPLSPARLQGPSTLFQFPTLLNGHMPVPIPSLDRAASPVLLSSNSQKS", "conditions": "protein: recombinant; tags: N-terminal GST; dsDNA, one strand shown", "how_it_was_run": "as §1"}, "FEV": {"molecular_target": "T7, FEV (Homo sapiens, UniProt Q99581 1-238)", "T7 sequence": "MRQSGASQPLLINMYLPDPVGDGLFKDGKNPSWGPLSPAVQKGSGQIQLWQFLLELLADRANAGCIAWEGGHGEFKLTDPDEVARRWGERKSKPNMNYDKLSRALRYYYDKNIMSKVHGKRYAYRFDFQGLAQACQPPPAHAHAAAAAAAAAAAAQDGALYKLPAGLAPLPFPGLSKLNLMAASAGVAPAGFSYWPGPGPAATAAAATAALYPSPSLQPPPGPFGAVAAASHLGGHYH", "conditions": "protein: recombinant; tags: N-terminal GST; dsDNA, one strand shown", "how_it_was_run": "as §1"}, "ETV5": {"molecular_target": "ETV5 (Homo sapiens, UniProt P41161 1-510)", "sequence (P41161 whole entry)": "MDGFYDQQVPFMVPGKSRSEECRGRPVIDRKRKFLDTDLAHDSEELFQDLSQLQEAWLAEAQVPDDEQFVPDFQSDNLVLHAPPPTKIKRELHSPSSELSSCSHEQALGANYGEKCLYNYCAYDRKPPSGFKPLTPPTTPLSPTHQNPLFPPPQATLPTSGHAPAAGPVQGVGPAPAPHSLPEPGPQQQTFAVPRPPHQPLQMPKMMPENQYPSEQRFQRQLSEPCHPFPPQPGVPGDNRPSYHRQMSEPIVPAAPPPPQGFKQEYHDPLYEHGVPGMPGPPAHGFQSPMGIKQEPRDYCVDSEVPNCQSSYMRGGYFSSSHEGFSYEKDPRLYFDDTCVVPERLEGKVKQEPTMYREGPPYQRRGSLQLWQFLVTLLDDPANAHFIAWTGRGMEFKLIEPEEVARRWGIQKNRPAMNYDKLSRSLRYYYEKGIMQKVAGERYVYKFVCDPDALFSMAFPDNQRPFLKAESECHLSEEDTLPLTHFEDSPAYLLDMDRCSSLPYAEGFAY", "conditions": "protein: recombinant; tags: N-terminal GST; dsDNA, one strand shown", "how_it_was_run": "as §1"}, "HSF1": {"molecular_target": "HSF1 (Homo sapiens, UniProt Q00613 1-529)", "sequence (Q00613 whole entry)": "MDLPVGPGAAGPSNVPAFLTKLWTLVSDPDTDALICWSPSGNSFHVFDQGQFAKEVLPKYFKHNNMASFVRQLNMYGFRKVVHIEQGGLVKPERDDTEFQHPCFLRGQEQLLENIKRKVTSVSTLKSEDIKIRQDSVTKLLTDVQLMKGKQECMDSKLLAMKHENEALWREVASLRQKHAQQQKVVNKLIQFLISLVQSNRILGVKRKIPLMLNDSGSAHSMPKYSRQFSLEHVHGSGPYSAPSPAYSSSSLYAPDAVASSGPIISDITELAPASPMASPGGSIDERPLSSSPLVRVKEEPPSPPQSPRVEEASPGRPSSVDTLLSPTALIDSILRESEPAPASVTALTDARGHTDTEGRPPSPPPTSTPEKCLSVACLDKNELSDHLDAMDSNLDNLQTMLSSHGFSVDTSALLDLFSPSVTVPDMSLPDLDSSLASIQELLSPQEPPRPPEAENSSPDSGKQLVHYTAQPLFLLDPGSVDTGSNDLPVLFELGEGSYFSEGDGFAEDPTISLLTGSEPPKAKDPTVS", "conditions": "protein: recombinant; tags: N-terminal GST; chain copies: 3; dsDNA, one strand shown", "how_it_was_run": "as §1"}, "SPIC": {"molecular_target": "T8, SPIC (Homo sapiens, UniProt Q8N5J4 1-248)", "T8 sequence": "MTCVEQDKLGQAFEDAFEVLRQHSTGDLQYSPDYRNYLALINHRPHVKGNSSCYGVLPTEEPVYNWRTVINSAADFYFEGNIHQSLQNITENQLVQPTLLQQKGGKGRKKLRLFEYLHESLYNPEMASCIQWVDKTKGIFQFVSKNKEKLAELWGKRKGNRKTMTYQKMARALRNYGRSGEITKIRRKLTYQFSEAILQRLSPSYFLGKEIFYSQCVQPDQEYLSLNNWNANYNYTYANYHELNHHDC", "conditions": "protein: recombinant; tags: N-terminal GST; dsDNA, one strand shown", "how_it_was_run": "as §1"}, "ELK4": {"molecular_target": "T9, ELK4 (Homo sapiens, UniProt P28324-2 1-405)", "T9 sequence": "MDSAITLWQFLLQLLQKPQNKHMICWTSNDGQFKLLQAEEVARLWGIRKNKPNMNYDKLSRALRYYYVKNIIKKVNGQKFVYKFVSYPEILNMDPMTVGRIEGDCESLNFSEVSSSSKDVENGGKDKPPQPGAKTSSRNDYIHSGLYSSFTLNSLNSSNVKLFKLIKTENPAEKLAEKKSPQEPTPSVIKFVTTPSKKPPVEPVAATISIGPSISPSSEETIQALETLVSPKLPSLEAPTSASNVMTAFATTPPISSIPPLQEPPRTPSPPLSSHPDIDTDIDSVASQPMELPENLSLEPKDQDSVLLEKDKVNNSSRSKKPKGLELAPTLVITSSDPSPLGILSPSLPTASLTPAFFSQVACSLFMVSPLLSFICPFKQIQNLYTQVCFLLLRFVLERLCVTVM", "conditions": "protein: recombinant; tags: N-terminal GST; dsDNA, one strand shown", "how_it_was_run": "as §1"}, "ELF3": {"molecular_target": "T10, ELF3 (Homo sapiens, UniProt P78545 1-371)", "T10 sequence": "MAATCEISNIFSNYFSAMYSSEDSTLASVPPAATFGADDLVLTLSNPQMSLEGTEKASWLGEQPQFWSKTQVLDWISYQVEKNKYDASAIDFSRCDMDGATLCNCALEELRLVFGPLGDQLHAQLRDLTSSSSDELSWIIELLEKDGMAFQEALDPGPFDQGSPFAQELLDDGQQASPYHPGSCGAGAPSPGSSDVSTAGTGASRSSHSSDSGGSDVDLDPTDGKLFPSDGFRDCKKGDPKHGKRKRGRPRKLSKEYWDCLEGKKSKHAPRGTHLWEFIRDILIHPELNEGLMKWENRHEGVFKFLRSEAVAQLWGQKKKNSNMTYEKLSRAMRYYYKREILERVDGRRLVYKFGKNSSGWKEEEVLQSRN", "conditions": "protein: recombinant; tags: N-terminal GST; dsDNA, one strand shown", "how_it_was_run": "as §1"}, "CRX": {"molecular_target": "CRX (Homo sapiens, UniProt O43186 1-299)", "sequence (O43186 whole entry)": "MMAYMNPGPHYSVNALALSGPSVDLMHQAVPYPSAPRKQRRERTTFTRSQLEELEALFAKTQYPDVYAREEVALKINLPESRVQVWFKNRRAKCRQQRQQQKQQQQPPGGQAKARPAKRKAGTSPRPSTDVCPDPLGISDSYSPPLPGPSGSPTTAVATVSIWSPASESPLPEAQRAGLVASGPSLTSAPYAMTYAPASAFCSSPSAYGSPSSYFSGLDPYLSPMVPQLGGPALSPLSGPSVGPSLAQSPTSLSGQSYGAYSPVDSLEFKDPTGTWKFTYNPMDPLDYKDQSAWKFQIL", "conditions": "protein: recombinant; tags: N-terminal GST; dsDNA, one strand shown", "how_it_was_run": "as §1"}, "ETV1": {"molecular_target": "ETV1 (Homo sapiens, UniProt P50549 1-477)", "sequence (P50549 whole entry)": "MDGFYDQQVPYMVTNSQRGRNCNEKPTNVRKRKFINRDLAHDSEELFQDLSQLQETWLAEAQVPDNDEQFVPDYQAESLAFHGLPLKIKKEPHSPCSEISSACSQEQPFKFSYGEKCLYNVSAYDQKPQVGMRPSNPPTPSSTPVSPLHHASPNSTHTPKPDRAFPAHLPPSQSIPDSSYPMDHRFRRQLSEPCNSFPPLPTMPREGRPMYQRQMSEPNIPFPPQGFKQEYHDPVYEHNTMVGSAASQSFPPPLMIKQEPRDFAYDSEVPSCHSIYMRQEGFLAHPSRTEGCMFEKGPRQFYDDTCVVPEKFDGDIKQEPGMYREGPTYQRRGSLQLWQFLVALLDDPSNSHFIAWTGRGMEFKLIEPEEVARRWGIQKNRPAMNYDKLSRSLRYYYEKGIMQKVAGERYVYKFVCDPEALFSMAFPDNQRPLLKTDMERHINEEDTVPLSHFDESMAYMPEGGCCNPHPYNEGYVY", "conditions": "protein: recombinant; tags: N-terminal GST; dsDNA, one strand shown", "how_it_was_run": "as §1"}}}
{"sequence": "TGTTCG", "values": [{"measurement": "binding signal", "setting": "FLI1", "result": "1.19 fold enrichment (6-mer frequency, TF over GST control)"}, {"measurement": "binding signal", "setting": "ELK1", "result": "1.1 fold enrichment (6-mer frequency, TF over GST control)"}, {"measurement": "binding signal", "setting": "GABPA", "result": "1.07 fold enrichment (6-mer frequency, TF over GST control)"}, {"measurement": "binding signal", "setting": "ERG", "result": "1.04 fold enrichment (6-mer frequency, TF over GST control)"}, {"measurement": "binding signal", "setting": "EHF", "result": "1.2 fold enrichment (6-mer frequency, TF over GST control)"}, {"measurement": "binding signal", "setting": "SPI1", "result": "1.06 fold enrichment (6-mer frequency, TF over GST control)"}, {"measurement": "binding signal", "setting": "SPIB", "result": "1.09 fold enrichment (6-mer frequency, TF over GST control)"}, {"measurement": "binding signal", "setting": "ELK3", "result": "1.03 fold enrichment (6-mer frequency, TF over GST control)"}, {"measurement": "binding signal", "setting": "FEV", "result": "1.01 fold enrichment (6-mer frequency, TF over GST control)"}, {"measurement": "binding signal", "setting": "ETV5", "result": "1.06 fold enrichment (6-mer frequency, TF over GST control)"}, {"measurement": "binding signal", "setting": "HSF1", "result": "1.6 fold enrichment (6-mer frequency, TF over GST control)"}, {"measurement": "binding signal", "setting": "SPIC", "result": "1.15 fold enrichment (6-mer frequency, TF over GST control)"}, {"measurement": "binding signal", "setting": "ELK4", "result": "1.01 fold enrichment (6-mer frequency, TF over GST control)"}, {"measurement": "binding signal", "setting": "ELF3", "result": "1.17 fold enrichment (6-mer frequency, TF over GST control)"}, {"measurement": "binding signal", "setting": "CRX", "result": "1.06 fold enrichment (6-mer frequency, TF over GST control)"}, {"measurement": "binding signal", "setting": "ETV1", "result": "1.05 fold enrichment (6-mer frequency, TF over GST control)"}]}
